Screening data from PubChem.
Compounds with a hit are over-represented: about 3.2% of the library has one in this group of screens.
Sm TGR block: S. mansoni TGR enzyme inhibition | actives 3% (n = 360,000) | Q962Y6 | Potency, µM (doses to about 114 µM), without a hit: at the top dose activity change, negative = inhibition, usual class: inhibitors | purified TGR, DTNB reduction, TNB absorbance 405 nm; also: nearly all actives have a fitted effect of over 60% in size
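Kinetic colorimetric format: TGR-catalysed, NADPH-driven DTNB reduction monitored via TNB absorbance. Enzyme dispensed at 20 nM; compound exposure 15 min at room temperature before reaction start.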
AmpC inh no detg: AmpC beta-lactamase inhibition without detergent. P00811. AmpC nitrocefin hydrolysis, absorbance 480 nm, 0.0001% Triton. Potency, µM (series often up to 57.1 µM), for inactives: top-dose activity change, negative = inhibition, most hits filed as inhibitors. actives 0.52% (n = 330,000). AID 485341;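 also: plate controls were no compound for no effect and no enzyme for full effect; nearly all actives have a fitted effect of over 20% in size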
Target sequence (P00811 whole entry, looked up): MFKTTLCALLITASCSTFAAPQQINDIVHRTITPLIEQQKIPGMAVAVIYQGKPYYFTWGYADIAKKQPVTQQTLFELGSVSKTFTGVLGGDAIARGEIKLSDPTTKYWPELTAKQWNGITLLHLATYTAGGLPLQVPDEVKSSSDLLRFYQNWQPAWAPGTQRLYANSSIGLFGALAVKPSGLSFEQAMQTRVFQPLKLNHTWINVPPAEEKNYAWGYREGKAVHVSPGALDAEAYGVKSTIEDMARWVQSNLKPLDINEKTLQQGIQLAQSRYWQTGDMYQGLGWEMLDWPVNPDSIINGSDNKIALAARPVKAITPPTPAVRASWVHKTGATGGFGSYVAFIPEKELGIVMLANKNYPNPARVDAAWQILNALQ
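AmpC (5.3 nM in the dispensed reagent) in 20 mM phosphate pH 7.0 with 0.01% (detergent screen) or 0.0001% Triton X-100 was preincubated with compounds for 15 min at room temperature. Nitrocefin was then added from an 800 uM solution, and hydrolysis was followed at 480 nm.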
AmpC detergent: blocks E. coli AmpC beta-lactamase in detergent assay; P00811; AmpC hydrolysis of nitrocefin, absorbance 480 nm, 0.01% Triton; Potency, µM (doses to about 114 µM), without a hit: at the top dose activity change, negative = inhibition, hits mostly inhibitors; actives 0.041% (n = 370,000);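 also: 0% = no-compound wells and -100% = no-enzyme wells; nearly all actives have a fitted effect of over 25% in size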
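20 mM phosphate pH 7.0 + 0.01% (detergent screen) or 0.0001% Triton X-100; 5.3 nM AmpC reagent; cpd preinc 15 min RT; nitrocefin (800 uM stock) to start; A480 q20 s × 4 min; Activity was normalised to no-enzyme and no-compound control wells.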
RE007 growth inh: less growth of the S. pombe RE007 Vpr strain; S. pombe RE007 Vpr strain, BacTiter-Glo ATP luminescence, 24 h; Potency, µM (doses to about 92.2 µM), for the others: at the highest dose activity change, negative = less growth, actives largely listed as inhibitors; actives 0.21% (n = 360,000); AID 651644; active = well fitted falling curve with a large enough effect; inconclusive = small, poorly fitted or top-dose-only effect; inactive = no such curve, though single readings can be large or run the other way; also: nearly all actives have a fitted effect of over 50% in size
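Fission yeast strain RE007, carrying one chromosomally integrated HIV-1 vpr copy, was seeded at OD 0.01 in PMG+AL medium with 23 nL pinned compound. After 24 h at 30 °C and 99% humidity, viability was read by BacTiter-Glo luminescence.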
AMA1 RON2 block: inhibitors of Plasmodium falciparum AMA1-RON2 interaction; AlphaScreen AMA1-biotinylated RON2 peptide binding; Potency, µM (highest dose often 58.2 µM), without a hit: top-dose activity change, negative = inhibition, most hits filed as inhibitors; actives 0.2% (n = 360,000);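 also: 0% = vehicle wells and -100% = peptide control; nearly all actives have a fitted effect of over 45% in size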
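AMA1 (3D7) with his tag at 25 nM final met compounds first, then biotinylated RON2 peptide at 25 nM; detection used donor plus acceptor beads, 10 µg/mL apiece, read by AlphaScreen after 30 min at room temperature.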
* = called active by the depositor; ? = inconclusive; . = not tested or not shown; [ ] = another dose, or the depositor's remark. Unless noted, calls follow the shape of the dose curve; as a rule, active = well fitted curve in the direction sought with a large enough effect; inconclusive = small, poorly fitted or top-dose-only effect, or another doubt; inactive = no such curve, though single readings can be large; an effect the other way counts as inactive or inconclusive. Unless noted, % is scaled to controls: 0 for no effect and ±100 for the full control effect; potency is read from the fitted curve at half-maximal effect.

SMILES | Sm TGR block | AmpC inh no detg | AmpC detergent | RE007 growth inh | AMA1 RON2 block
CCCCn1cc2c(c1-c1ccc(Br)cc1)c(=O)n(C)c(=O)n2C | 12.8% | . | 20.2% | . | .
CN(C1=C(NC(=O)c2ccc(Cl)cc2)C(=O)c2ccccc2C1=O)c1ccccc1 | -24.6% | -17.7% | -0.9% | ? | 10µM*
Cc1ccccc1OCC(=O)N(Cc1ccco1)c1c(N)n(Cc2ccccc2)c(=O)[nH]c1=O | 44.7µM* | -35.3% | 0.2% | -15.6% | -5.7%
CCn1c(SCc2c(Cl)cccc2Cl)nnc1-c1nn(-c2ccccc2)ccc1=O | 100µM* | 93.5% | -8.0% | 2.8% | -5.8%
Cc1ccc(CN(C)C(=O)c2cccc(S(=O)(=O)N3CCc4ccccc4C3)c2)o1 | 28.2µM* | 50.9% | -0.4% | -1.3% | -8.8%
CCN(CC)S(=O)(=O)c1ccc(C(=O)NCc2ccc3[nH]c4c(c3c2)CCCC4)cc1 | -15.7% | 25.1µM* | -13.4% | 5.2% | -13.3%
COc1cccc(C2C(C(C)=O)=C(O)C(=O)N2Cc2ccco2)c1 (centres undefined) | -1.9% | -8.6% | -1.1% | 32.5% | -5.4%
O=C1N=c2ccccc2=C1c1sc(NS(=O)(=O)Cc2ccccc2)nc1O | -11.2% | 3.55µM* | -11.7% | 1.1% | -13.6%
O=C(COC(=O)C1CC(=O)N(Cc2ccco2)C1)c1ccc(OC(=O)c2ccccc2)cc1 (centres undefined) | 25.1µM* | 95.4% | -17.2% | 8.2% | -23.0%
COc1ccc(N2C(=O)CC(Sc3nc(C)cc(C)c3C#N)C2=O)cc1 (centres undefined) | ? | -15.6% | 0.4% | -11.6% | 3.4%
CC(=O)c1cccc(NC(=S)NC2CC2)c1 | 39.8µM* | -18.8% | -8.1% | 26.4% | 9.1%[11.6 µM]
COc1cccc(NC(=O)NC2(C(F)(F)F)Oc3ccccc3O2)c1 | 39.8µM* | -35.8% | -1.4% | -5.2% | 57.9%
O=C(COc1ccc2ccccc2c1)Nc1ccc(S(=O)(=O)N2CCCCCC2)cc1 | -6.3% | 17.8µM* | 1.1% | -4.5% | -11.8%
Cc1nc(Nc2ccccc2)sc1-c1ccccc1 | 1.1% | -32.2% | -14.8% | 35.5µM* | -12.4%
COc1cc(OC)c(NC(=O)N2CC=C(c3c[nH]c4ccccc34)CC2)cc1Cl | -13.6% | . | 16.9% | . | .
Fc1ccc(CNc2nc(-c3ccccc3)cc(C(F)(F)F)n2)cc1 | 7.1% | . | 17.3% | . | .
Cc1ccc(C)c(NC(=S)NCc2ccc3[nH]c4c(c3c2)CCCC4)c1 | -23.9% | 35.5µM* | -4.8% | -9.9% | 28.2%
COC(=O)CSc1nc2sc3c(c2c(=O)n1-c1ccccc1)CCN(C)C3 | 35.5µM* | 64.3% | -1.1% | -4.3% | -15.6%
Cc1ccccc1CNC(=O)Cn1ccc2cc(S(=O)(=O)N3CCCCC3)ccc21 | -8.7% | . | 1.9% | . | .
CC(=O)c1cccc(NC(=S)NC(=O)c2ccc(Cl)cc2)c1 | -20.1% | -26.4% | -6.6% | 6.3% | 0.0%
Cc1cc(Cl)n2c(nc3cc(F)c(F)cc32)c1C#N | 1.12µM* | -15.3% | 3.2% | ? | 7.8%
Cc1cc2nc(-c3ccco3)cc(C(F)(F)F)n2n1 | -2.6% | 10µM* | 15.3% | -10.1% | -1.1%
COc1ccc(C(=O)Nc2nc(-c3cccs3)cs2)cc1 | 1.9% | . | 3.1% | ? | -25.4%
NCCCn1c(C(=O)c2cc(Cl)c(N)c(Cl)c2)c2ccc([N+](=O)[O-])cc2[n+]1[O-] | 39.8µM* | 30.5% | -11.1% | -15.2% | 3.0%
CCN1C(=O)c2ccccc2S(=O)(=O)c2ccc(C(=O)NCc3ccc(C)cc3)cc21 | -1.0% | . | -11.4% | . | .
SMILES | Sm TGR block | AmpC inh no detg | AmpC detergent | RE007 growth inh | AMA1 RON2 block
O=C(CN1CCN(c2ccccc2)CC1)c1c[nH]c2ccccc12 | 7.3% | -24.4% | 2.4% | -14.1% | -1.7%
CCCn1cc(S(=O)(=O)c2cccc(Cl)c2)c(=O)c2cc(F)c(N3CCN(CC)CC3)cc21 | -9.8% | . | -6.6% | . | .
CCCCNC(=O)C1CCN(c2nc3ccc(C)cc3[nH]2)CC1 | 7.8% | . | -0.5% | . | .
CCOC(=O)[C@H]1[C@H]2COc3ccc(OC)cc3[C@@H]2N2C(=O)CN(Cc3ccc(OC)cc3)C(=O)[C@@]12C | 50.1µM* | 138.8% | 3.0% | 0.0% | -2.6%
COc1cccc2cc(C(=O)C3=C(O)C(=O)N(CCN(C)C)C3c3ccc(F)cc3)oc12 (centres undefined) | -34.6% | 11.6% | ? | 7.5% | -2.6%
Cc1ccc(N2C(=O)NC(=O)/C(=C/C=C/c3ccco3)C2=O)cc1 | ? | -21.0% | -13.8% | -5.9% | 4.9%[2.32 µM]
O=C1CC(/C=C/c2ccco2)=Nc2ccccc2N1 | 44.7µM* | -18.2% | ? | -0.3% | -11.4%
CCOc1ccc(-c2c(C(=O)N/N=C/c3ccc(O)cc3)nnn2-c2nonc2N)cc1 | -19.1% | -37.8% | -7.0% | 7.4% | 13.2%
Cc1ccc(NNC(=O)c2c(C)noc2C)cc1Cl | ? | -9.3% | 6.0% | 36.0% | 0.0%
CCOCCCNC(=O)c1cc2c(=O)[nH]c3ccccc3c2n1C | 1.2% | . | 0.4% | . | .
Cc1ccc(C)n1-c1ccc(C(=O)N/N=C/c2ccncc2)cc1 | 25.1µM* | -20.0% | 0.7% | ? | 14.3%
Cc1cccc(NC(=O)c2cc(-c3ccc4c(c3)OCCO4)on2)c1 | 2.2% | . | 19.2% | . | .
COc1ccc(Cn2c(=O)n(Cc3ccco3)c(=O)c3oc4ccccc4c32)cc1 | -6.8% | . | -4.4% | . | .
CCc1cccc(C)c1NS(=O)(=O)c1c(C(=O)N2CCC(C)CC2)c(C)n(C)c1C | -0.3% | . | 3.4% | . | .
COc1ccc(C(=O)NC(=S)Nc2ccc(N3CCOCC3)cc2)cc1Cl | 20µM* | 22.1% | -2.7% | -21.0% | 13.1%
Cc1ccc(-c2c3c(=O)n(C)c(=O)n(C)c3cn2Cc2ccccn2)cc1 | 35.5µM* | -14.3% | ? | -4.4% | 5.7%
S=c1[nH]nc(-c2ccco2)n1/N=C/C=C/c1ccco1 | ? | -34.1% | -12.1% | -1.5% | 18.5%
Cc1onc(-c2c(Cl)cccc2Cl)c1C(=O)NC1C(=O)N2C1SC(C)(C)C2C(=O)O (centres undefined) | -11.2% | ? | ? | 1.8% | 24.4%
O=C(O)c1cnn2c(C(F)(F)F)cc(-c3ccco3)nc12 | ? | -19.1% | ? | 16.0% | 5.4%
CCCC(=O)N(Cc1cc(=O)[nH]c2ccccc12)c1ccc(OC)cc1 | -0.9% | -4.8% | -3.7% | -9.5% | 9.0%
CCOc1ccc2nc(N3CCCC(C(=O)NCc4ccc(OC)cc4)C3)sc2c1 (centres undefined) | 3.8% | . | -8.9% | . | .
Cc1ccc(-c2ccccc2)n1-c1ccc(C(=O)O)cc1 | 50.1µM* | -49.7% | 3.2% | -28.0% | -6.9%
O=C(NC1CCCCC1)c1cnn2c(C(F)(F)F)cc(-c3ccco3)nc12 | 0.0% | -6.9% | 0.4% | 3.1% | 24.4%
CCCCn1c(=O)[nH]c(=O)c2c1nc(-c1ccc(-c3ccccc3Br)o1)n2CCOC | ? | -13.7% | -11.0% | -24.1% | -0.4%
COc1ccc(C(=O)CSc2nnc(-c3ccoc3C)n2CC2CCCO2)cc1 (centres undefined) | 44.7µM* | 29.4% | -8.8% | -1.9% | 23.2%
